The results in this text go back to PubChem BioAssay AID624442 (Broad Institute, 2012).

A number with no mark means an inactive call.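 The calls were made as follows: active = activation curve reaches 40% at a concentration no higher than the top valid dose tested; inactive = signal falling instead of rising, plus the rest.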

This experiment can be described thus: reactive oxygen species induction in U2OS, dose response, U2OS cells, fluorescence, dry powder, set 2 (AID 624442). Particulars: U2OS ROS induction, H2DCF-DA fluorescence, stronger effect = higher value; at 38 µM unless noted.
Regarding `Nc1nc(SCc2ccc(Cl)cc2Cl)ns1`, the max activation is 32.3% [at 0.3 µM]. As to `Nc1nc(SCc2ccccc2)ns1`, the max activation is 14.6% [at 5 µM]. On to `Cc1ccccc1CSc1n[nH]c(N)n1`, for which the max activation was 25.1% [at 1.2 µM].

Take `O=C(Nc1nc(SCc2ccccc2)ns1)C1CCC1`: the max activation was 30.8%.

`Nc1nc(S(=O)(=O)Cc2ccccc2)ns1`: the max activation is 18.5% [at 0.6 µM].

As to `Cc1ccccc1CSc1nnc(N)s1`, the max activation is 16.2% [at 19.5 µM]. With `Nc1nc(SCc2ccccc2Cl)ns1` the figure was 17.6% [at 5 µM]; with `O=C(Nc1ccccc1)Nc1nc(SCc2ccccc2)ns1`, 11.1%; with `Cc1ccccc1CSc1nsc(N)n1`, 27.9% [at 19.5 µM]. `Cc1cccc(CSc2nsc(N)n2)c1`: the max activation is 24.3% [at 19.5 µM]. On to `O=C(Nc1nc(SCc2ccccc2)ns1)C1CC=CCC1` (configuration not stated), for which the max activation is 65.2%. With `Nc1nc(SCc2ccc(F)cc2)ns1` the figure was 15.9% [at 1.2 µM].
